Structures can show the parent of a compound that is named as a salt.

The test system of the assay is Staphylococcus aureus Sa2 (MRSA, cystic fibrosis isolate). Kind of assay: growth reduction vs untreated control (OD550); higher = stronger antibacterial activity. The note with it: 0.1 mM; 24 h. How it is done:
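Single-dose screen of the MedChem Express Drug Repurposing Library (0.1 mM, 1% DMSO) against planktonic MRSA S. aureus Sa2 (CF isolate) in TSB in 96-well plates, 37 °C aerobic, 24 h. Assays were run in triplicate and repeated twice.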
For the molecule `C[C@@H]1CCc2ncc(F)cc2[C@H]2CCCN2c2ccn3ncc(c3n2)C(=O)N1` [Selitrectinib], the growth reduction turned out to be 96.9%. Under `C[C@H](Nc1cc(-c2cnn(C)c2)cc(Nc2cnccn2)n1)c1ccc(F)cc1` [Ilginatinib] stands 100%; under `OCCN1CCN(CCCN2c3ccccc3Sc3ccc(Cl)cc32)CC1` [Perphenazine], 100%; under `CCCCCCCCCCCC[N+](C)(C)CCOc1ccccc1` [Domiphen (bromide)], 100%. Under `Cc1cc(SCc2sc(-c3ccc(C(F)(F)F)cc3)nc2C)ccc1OCC(=O)O` stands 100%; under `CO[C@@H](Cc1ccc(OCCc2nc(-c3ccccc3)oc2C)c2ccsc12)C(=O)O` [Aleglitazar], 92.2%. In the case of `CC[C@@]1(O)C[C@H](O[C@H]2C[C@H](N(C)C)[C@H](O[C@H]3C[C@H](O)[C@H](O[C@H]4CCC(=O)[C@H](C)O4)[C@H](C)O3)[C@H](C)O2)c2c(cc3c(c2O)C(=O)c2c(O)cccc2C3=O)[C@H]1C(=O)OC` [Aclacinomycin A hydrochloride] it was 100%; in that of `N[C@@H]1CC[C@@H](c2ccc(Cl)c(Cl)c2)c2ccccc21` [Dasotraline (hydrochloride)], 100%. For the molecule `O=C(Nc1ncc(SCCN2CCCC2)s1)[C@]1(c2ccc(S(=O)(=O)C3CC3)cc2)C[C@H]1C1CCCCC1` [Globalagliatin], the growth reduction worked out at 100%. In the case of `CN1C(=O)[C@@H](NC(=O)c2n[nH]c(Cc3ccccc3)n2)COc2ccccc21` it was 90.3%; in that of `N#Cc1ccc(Oc2ccc3c(c2)COB3O)cc1` [Crisaborole], 100%. On to `CC(C)=CCC/C(C)=C/CC/C(C)=C/CSc1ccccc1C(=O)O` [Salirasib], for which the growth reduction turned out to be 100%. Under `CC(C)COc1ccc(CNC(=O)N(Cc2ccc(F)cc2)C2CCN(C)CC2)cc1` [Pimavanserin] stands 100%.

In the case of `N[C@@H](Cc1cc(I)c(Oc2cc(I)c(O)c(I)c2)c(I)c1)C(=O)O` [L-Thyroxine (sodium salt pentahydrate)], the growth reduction was found to be 100%. In the case of `CCCCN(CCCC)CCC(O)c1cc2c(Cl)cc(Cl)cc2c2cc(C(F)(F)F)ccc12` (stereo unspecified) [Halofantrine hydrochloride], the growth reduction was 100%.

As for `Clc1ccc(COC(Cn2ccnc2)c2ccc(Cl)cc2Cl)c(Cl)c1` (stereo unspecified) [Miconazole (nitrate)], the growth reduction was 100%.

For the origin of these results see the supplement of paper PMC12024424.
